Measured values taken from publication PMC4336329 (PLoS ONE, 2015).
Screen size: about 310,000 compounds; about 14,000 (4.5%) showed an effect of 50% or more. The effect is printed as a negative number. The sample holds strong results, similar compounds and a random draw of the others, so the mix is not that of the screen.

target: human ether-à-go-go-related gene (hERG) potassium channel (human, UniProt Q12809); assay: primary screen, population patch clamp on CHO cells stably expressing hERG; higher = less effect of the substance
Sequence (Q12809 whole entry, looked up): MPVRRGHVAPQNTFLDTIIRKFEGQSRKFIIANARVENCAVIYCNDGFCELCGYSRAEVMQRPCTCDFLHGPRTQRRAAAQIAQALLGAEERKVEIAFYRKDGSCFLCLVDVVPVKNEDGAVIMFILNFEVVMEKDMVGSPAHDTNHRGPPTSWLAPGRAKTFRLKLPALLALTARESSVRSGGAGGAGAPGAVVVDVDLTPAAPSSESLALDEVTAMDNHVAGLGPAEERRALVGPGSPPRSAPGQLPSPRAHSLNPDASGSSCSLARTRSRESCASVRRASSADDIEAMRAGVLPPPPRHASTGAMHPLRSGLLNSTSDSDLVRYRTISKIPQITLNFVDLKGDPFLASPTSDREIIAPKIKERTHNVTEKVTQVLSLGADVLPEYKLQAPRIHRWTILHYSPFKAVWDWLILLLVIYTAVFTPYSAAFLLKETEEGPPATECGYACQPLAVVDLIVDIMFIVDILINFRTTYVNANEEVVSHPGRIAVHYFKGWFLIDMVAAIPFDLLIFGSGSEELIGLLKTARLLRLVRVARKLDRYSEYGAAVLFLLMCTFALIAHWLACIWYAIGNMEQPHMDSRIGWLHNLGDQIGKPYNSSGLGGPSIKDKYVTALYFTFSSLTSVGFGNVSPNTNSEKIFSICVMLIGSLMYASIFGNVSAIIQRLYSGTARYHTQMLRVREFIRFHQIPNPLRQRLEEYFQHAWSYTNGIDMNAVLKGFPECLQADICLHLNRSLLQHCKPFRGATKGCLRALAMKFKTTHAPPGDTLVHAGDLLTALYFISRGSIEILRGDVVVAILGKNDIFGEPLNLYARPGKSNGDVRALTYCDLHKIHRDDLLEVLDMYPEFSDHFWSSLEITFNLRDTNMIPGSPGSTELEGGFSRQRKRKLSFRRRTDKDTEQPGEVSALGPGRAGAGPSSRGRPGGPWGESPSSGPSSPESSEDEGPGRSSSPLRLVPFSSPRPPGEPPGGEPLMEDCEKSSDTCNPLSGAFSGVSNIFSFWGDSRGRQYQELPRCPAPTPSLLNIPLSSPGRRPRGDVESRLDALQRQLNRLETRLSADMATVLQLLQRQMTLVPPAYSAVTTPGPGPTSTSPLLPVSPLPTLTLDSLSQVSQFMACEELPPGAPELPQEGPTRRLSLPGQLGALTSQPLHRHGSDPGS
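Further: peak tail current of the secondary pulse compared with the same well before compound.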

Row | SMILES | hERG current change (%, negative = inhibition) at 10uM [%]
1 | O=C(Nc1ccccc1)/C(=C\c1cccs1)NC(=O)c1ccccc1 | 9.9
2 | CN(C)c1ccc(/C=C(\NC(=O)c2ccccc2)C(=O)NCc2ccncc2)cc1 | -12.8
3 | Cc1sc2nc(C3CC3)nc(N3CCN(C(=O)c4ccc(F)cc4)CC3)c2c1C.Cl | -69.8
4 | O=C(/C=C/c1ccccc1)Nc1cc(S(=O)(=O)N2CCOCC2)ccc1N1CCCC1 | -1.04
5 | CN(CCc1ccccn1)C(=O)Nc1ccc(Cl)cc1 | 6.31
6 | COc1cc(CNCCN2CCOCC2)ccc1OCc1ccccc1Cl.Cl | -45.7
7 | O=C(Cn1ncc2c(=O)oc3ccccc3c21)NCCC1=CCCCC1 | -3.92
8 | CCOC(=O)N1CCN(C(=O)/C(=C/c2cccc3ccccc23)NC(=O)c2ccc(OC)cc2)CC1 | -50.9
9 | O=C(CCc1ccccc1)NNC(=O)Nc1ccccc1 | 1.26
10 | CC(=O)Nc1ccc(NC(=O)CSc2nnc(-c3ccco3)n2Cc2ccco2)cc1 | -1.79
11 | O=C(CN1C(=O)c2ccccc2C1=O)Nc1ccc(S(=O)(=O)N2CCOCC2)cc1 | -16.9
12 | CCC1CCCCN1CCCNC(=O)c1cc2c(=O)oc3ccc(C)cc3c2s1 (stereo not shown) | -69.5
13 | O=C(NCCN1CCN(C(=O)c2cccs2)CC1)c1cccs1 | -35.8
14 | CN1CCN(C(=O)/C=C/c2ccc([N+](=O)[O-])cc2)CC1 | -67
15 | Cc1c(OCc2ccc([N+](=O)[O-])cc2)ccc2c3c(c(=O)oc12)CCC3 | 0.652
16 | COc1ccccc1/C=C/CN1CCC(Oc2ccc(C(=O)N3CCCCC3)cc2)CC1 | -44.6
17 | COc1ccc(CCN2C(=O)CC(NNc3ccc([N+](=O)[O-])cc3)C2=O)cc1OC (stereo not shown) | -52.8
18 | Cc1ccc(C(=O)C[n+]2cccc3ccccc32)cc1.[Br-] | -9.35
19 | Cc1ccc(SCc2ccc(C(=O)N3CCCCC3)cc2)cc1 | 1.58
20 | COc1ccc(NC(=O)CN(C)C(=O)c2cc(S(=O)(=O)N3CCCCCC3)ccc2OC)cc1 | -24
21 | CCCCNS(=O)(=O)c1ccc2c(c1)oc(=O)n2CC(=O)OCC | 5.06
22 | CN(CC(=O)Nc1ccccc1Cl)C(=O)COC(=O)c1cc([N+](=O)[O-])ccc1N1CCOCC1 | -44.4
23 | OCCC1CN(Cc2nc(-c3ccccc3)cs2)CCN1CCc1ccccc1 (stereo not shown) | -77.8

Row | SMILES | hERG current change (%, negative = inhibition) at 10uM [%]
24 | CCCCCc1cc(=O)oc2c(C(CCN3CCCC(C)C3)c3ccc(N(C)C)cc3)c(OC)cc(OC)c12 (stereo not shown) | 6.65
25 | O=C(Nc1ccccc1)c1ccc2c(c1)OCCCO2 | -10.7
26 | Cc1ccc(OCCN2CCN(C(=O)CCC(=O)Nc3nnc(C)s3)CC2)cc1 | -7.69
27 | CC(CN1CCCC1)OC(=O)c1ccc(F)cc1.Cl (stereo not shown) | -10.1
28 | Cc1nc2sccn2c(=O)c1CCN1CCC(=C(c2ccccc2)c2ccc(F)cc2)CC1 | -78
29 | Cc1nc2ccccc2c(=O)n1/N=C/c1ccccc1 | -0.523
30 | CN(C)/C=C1\SC(=S)N(c2ccc(Br)cc2)C1=O | -4.75
31 | CC(=O)Nc1cc2nc(C)n(Cc3ccccc3[N+](=O)[O-])c2nc1C | 17.4
32 | CCN(CC)S(=O)(=O)c1ccc(-c2nnc(SCC(N)=O)n2CC)cc1 | 35.8
33 | CC(C)(C)C(=O)Nc1nnc(SCC(=O)NC2CCCCC2)s1 | 2.34
34 | COc1ccccc1NC(=O)COC(=O)CC(C)(C)CC1=NS(=O)(=O)c2ccccc2N1 | -69.9
35 | Cc1c(CN2CCC(C(=O)Nc3cccc(-c4cccc(Cl)c4)c3)CC2)cnn1C | -61.4
36 | Cc1cccc(OCC(=O)N(Cc2nnc(-c3ccccc3Cl)o2)C2CC2)c1 | -54.2
37 | COc1ccc(/C=C/C(=O)Nc2ccccc2C(F)(F)F)cc1OC | -4.62
38 | O=C(NCc1ccccc1Cl)c1ccc2c(c1)SC1=NS(=O)(=O)CCN12 | -7.44
39 | Cc1ccc(C)c(N2CCN(S(=O)(=O)c3csc(C(N)=O)c3)CC2)c1 | -8.27
40 | CCOC(=O)c1nc2ccccc2c(C)c1C.Cl | -5.73
41 | Cc1nc2c(-c3ccccc3)c(C)nn2c(C)c1CCC(=O)NC(C)CCc1ccco1 (stereo not shown) | -66.6
42 | CCCCC(CCC(=O)O)(C(=O)OCC)c1csc(Nc2ccc(C)cc2)n1 (stereo not shown) | -0.891
43 | CCOC(=O)C1CCCN(C(=O)C(=O)Nc2ccc3nc4n(c(=O)c3c2)CCCCC4)C1 (stereo not shown) | -1.21
44 | COc1ccc(C2CC(=O)C(C=NCCN3CCN(C(C)=O)CC3)=C(O)C2)cc1 (stereo not shown) | -1.68
45 | CCn1cc(-c2nnnn2-c2ccc(Cl)cc2)c(=O)c2ccccc21 | -58.8
46 | CN1CCN(C(=O)Nc2ccccc2)CC1.O=C(O)C(=O)O | 23.2
